# Reference: PMC7862700, “An all-to-all approach to the identification of sequence-specific readers for epigenetic DNA modifications on cytosine”
# Assays:
# Assay in all cases: DAPPL (digital affinity profiling via proximity ligation, sequencing); 10 mM Tris-HCl pH 7.5, 50 mM NaCl, 1 mM DTT, 4% glycerol, room temperature, 30 min; GST-TFs on glutathione beads, 16-mer random dsDNA library, 0.1% formaldehyde crosslink after washing; high values mean tight binding
# Settings in all cases: protein: recombinant; tags: N-terminal GST; dsDNA, one strand shown
# ELK1 = biological target: T1, ELK1 (Homo sapiens, UniProt P19419 1-428)
# T1 sequence: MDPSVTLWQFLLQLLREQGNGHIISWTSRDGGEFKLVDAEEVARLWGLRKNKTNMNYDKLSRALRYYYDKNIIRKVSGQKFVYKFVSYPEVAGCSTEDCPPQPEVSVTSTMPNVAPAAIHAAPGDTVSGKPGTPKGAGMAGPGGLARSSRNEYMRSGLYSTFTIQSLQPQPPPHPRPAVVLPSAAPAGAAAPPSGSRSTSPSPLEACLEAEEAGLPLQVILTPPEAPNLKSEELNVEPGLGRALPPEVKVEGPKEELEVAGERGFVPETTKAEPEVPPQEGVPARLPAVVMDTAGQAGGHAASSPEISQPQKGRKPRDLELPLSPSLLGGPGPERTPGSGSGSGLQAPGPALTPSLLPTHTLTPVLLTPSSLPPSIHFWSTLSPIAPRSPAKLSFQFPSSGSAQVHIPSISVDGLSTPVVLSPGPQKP
# Summary of the method: (§1)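 GST fusions of human transcription factors were expressed in yeast and captured with glutathione beads. Once given DNA barcodes and pooled alongside a tag-only sample, they were incubated for 30 min at room temperature with 200 nmole of a random double-stranded 16-mer DNA library in Tris/NaCl/DTT/glycerol buffer, then washed, crosslinked (0.1% formaldehyde), proximity-ligated, PCR-amplified and sequenced on an Illumina NextSeq500. The binding signal of each hexamer is its read frequency for a factor divided by its frequency for the tag-only sample.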
# GABPA = biological target: T2, GABPA (Homo sapiens, UniProt Q06546 1-454)
# T2 sequence: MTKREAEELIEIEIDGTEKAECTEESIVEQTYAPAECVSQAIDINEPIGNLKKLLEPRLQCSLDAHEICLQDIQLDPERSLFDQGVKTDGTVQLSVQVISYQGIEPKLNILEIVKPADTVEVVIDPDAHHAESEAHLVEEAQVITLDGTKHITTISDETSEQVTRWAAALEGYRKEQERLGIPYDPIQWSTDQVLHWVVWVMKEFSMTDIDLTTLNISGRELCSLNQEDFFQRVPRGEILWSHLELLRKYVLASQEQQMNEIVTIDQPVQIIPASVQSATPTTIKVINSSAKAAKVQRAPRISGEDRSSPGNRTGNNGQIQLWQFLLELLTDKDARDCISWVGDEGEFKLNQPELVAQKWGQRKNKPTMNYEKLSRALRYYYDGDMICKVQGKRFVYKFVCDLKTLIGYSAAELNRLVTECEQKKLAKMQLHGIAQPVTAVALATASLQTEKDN
# Summary of the method: as §1
# ERG = biological target: T3, ERG (Homo sapiens, UniProt P11308 1-479)
# T3 sequence: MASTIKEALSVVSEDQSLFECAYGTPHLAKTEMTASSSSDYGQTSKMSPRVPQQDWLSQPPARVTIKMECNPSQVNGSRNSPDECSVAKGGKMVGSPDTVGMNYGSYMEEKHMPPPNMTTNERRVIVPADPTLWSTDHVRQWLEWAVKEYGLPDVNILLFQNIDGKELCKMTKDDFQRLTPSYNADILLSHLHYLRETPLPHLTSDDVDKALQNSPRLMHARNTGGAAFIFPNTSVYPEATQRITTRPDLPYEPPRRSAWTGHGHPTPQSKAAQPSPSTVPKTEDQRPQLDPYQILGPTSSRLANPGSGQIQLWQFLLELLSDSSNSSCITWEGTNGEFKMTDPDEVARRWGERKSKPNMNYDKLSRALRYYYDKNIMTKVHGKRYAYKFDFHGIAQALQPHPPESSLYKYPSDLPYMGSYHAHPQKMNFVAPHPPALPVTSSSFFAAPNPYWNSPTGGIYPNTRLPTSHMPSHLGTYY
# Summary of the method: as §1
# EHF = biological target: T4, EHF (Homo sapiens, UniProt Q9NZC4 1-300)
# T4 sequence: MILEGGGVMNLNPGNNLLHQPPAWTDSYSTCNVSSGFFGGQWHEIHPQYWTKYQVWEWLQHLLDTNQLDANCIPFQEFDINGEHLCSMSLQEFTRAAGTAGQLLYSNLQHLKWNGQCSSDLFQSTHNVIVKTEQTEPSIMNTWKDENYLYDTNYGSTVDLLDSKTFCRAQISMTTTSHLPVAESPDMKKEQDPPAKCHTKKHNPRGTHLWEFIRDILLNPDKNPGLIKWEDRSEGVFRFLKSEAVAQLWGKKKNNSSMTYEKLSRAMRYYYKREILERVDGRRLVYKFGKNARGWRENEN
# Summary of the method: as §1
# SPIB = SPIB (Homo sapiens, UniProt Q01892 1-262)
# Sequence of SPIB (Q01892 whole entry): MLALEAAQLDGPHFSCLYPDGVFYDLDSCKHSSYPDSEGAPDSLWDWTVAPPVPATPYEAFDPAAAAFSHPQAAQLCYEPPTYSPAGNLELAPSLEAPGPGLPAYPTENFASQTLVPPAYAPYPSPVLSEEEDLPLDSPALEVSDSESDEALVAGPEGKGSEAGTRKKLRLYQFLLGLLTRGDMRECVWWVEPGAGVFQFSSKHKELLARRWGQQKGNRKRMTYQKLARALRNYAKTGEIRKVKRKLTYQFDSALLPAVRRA
# Summary of the method: as §1
# FEV = biological target: T5, FEV (Homo sapiens, UniProt Q99581 1-238)
# T5 sequence: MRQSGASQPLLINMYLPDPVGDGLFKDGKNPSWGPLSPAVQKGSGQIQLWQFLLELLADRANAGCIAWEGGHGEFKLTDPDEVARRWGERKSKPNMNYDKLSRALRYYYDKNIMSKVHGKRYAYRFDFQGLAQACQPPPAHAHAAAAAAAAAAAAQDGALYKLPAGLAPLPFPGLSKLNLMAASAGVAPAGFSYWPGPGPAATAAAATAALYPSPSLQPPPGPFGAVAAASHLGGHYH
# Summary of the method: as §1
# ETV5 = ETV5 (Homo sapiens, UniProt P41161 1-510)
# Sequence of ETV5 (P41161 whole entry): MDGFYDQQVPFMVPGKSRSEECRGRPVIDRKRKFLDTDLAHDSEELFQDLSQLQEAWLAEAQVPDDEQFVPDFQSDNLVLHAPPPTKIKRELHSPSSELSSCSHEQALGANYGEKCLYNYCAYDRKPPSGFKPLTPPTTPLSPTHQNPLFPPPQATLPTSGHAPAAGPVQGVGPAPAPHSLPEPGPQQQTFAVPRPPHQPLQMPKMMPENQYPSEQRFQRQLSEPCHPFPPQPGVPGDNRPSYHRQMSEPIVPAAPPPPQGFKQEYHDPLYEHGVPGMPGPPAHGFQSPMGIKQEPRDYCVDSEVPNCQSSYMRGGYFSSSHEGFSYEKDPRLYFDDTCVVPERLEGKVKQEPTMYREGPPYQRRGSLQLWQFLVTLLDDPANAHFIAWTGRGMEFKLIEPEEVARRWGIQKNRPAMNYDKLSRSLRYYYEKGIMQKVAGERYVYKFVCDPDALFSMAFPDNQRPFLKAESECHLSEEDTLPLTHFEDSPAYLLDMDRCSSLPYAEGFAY
# Summary of the method: as §1
# ELF4 = ELF4 (Homo sapiens, UniProt Q99607 1-663)
# Sequence of ELF4 (Q99607 whole entry): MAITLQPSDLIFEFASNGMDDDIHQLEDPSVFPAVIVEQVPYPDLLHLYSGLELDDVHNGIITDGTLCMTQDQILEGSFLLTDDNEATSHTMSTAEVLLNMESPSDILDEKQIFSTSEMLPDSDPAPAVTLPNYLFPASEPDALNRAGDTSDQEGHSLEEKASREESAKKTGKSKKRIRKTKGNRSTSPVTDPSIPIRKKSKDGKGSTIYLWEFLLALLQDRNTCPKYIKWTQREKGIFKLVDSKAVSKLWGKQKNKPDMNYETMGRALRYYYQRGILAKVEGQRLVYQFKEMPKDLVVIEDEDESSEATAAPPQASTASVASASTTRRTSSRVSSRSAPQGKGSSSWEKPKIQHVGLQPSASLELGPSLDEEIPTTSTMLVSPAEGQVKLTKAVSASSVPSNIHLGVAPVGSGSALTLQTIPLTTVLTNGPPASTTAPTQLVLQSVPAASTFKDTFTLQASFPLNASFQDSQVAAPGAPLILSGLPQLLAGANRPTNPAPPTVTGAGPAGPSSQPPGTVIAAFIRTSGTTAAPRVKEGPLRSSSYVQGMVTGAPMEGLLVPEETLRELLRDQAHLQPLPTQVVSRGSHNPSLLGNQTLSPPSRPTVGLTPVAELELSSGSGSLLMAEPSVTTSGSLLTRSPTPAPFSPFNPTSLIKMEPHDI
# Summary of the method: as §1
# ELF3 = biological target: T6, ELF3 (Homo sapiens, UniProt P78545 1-371)
# T6 sequence: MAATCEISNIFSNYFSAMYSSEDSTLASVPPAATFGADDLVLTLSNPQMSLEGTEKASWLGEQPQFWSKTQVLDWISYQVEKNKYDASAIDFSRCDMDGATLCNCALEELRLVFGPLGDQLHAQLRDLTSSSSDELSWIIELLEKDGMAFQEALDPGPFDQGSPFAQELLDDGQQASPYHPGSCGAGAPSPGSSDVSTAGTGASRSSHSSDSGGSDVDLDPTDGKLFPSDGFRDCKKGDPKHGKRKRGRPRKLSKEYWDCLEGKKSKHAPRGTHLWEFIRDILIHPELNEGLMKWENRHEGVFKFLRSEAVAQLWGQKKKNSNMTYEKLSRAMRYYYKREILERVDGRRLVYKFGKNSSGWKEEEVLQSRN
# Summary of the method: as §1
# ETV1 = ETV1 (Homo sapiens, UniProt P50549 1-477)
# Sequence of ETV1 (P50549 whole entry): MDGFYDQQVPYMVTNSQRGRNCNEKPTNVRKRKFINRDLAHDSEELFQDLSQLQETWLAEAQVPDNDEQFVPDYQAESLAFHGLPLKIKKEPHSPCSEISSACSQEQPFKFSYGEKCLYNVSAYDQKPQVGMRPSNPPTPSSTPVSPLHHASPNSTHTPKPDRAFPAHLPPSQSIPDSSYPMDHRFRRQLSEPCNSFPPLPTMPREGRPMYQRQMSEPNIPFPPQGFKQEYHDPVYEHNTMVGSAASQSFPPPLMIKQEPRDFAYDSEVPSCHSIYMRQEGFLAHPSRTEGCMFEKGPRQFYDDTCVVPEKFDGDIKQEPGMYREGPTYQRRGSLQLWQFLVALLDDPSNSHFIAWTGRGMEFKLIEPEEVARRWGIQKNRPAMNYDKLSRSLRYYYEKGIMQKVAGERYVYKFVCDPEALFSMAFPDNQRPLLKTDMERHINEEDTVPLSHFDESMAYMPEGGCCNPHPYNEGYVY
# Summary of the method: as §1
# SPDEF = biological target: T7, SPDEF (Homo sapiens, UniProt O95238 1-335)
# T7 sequence: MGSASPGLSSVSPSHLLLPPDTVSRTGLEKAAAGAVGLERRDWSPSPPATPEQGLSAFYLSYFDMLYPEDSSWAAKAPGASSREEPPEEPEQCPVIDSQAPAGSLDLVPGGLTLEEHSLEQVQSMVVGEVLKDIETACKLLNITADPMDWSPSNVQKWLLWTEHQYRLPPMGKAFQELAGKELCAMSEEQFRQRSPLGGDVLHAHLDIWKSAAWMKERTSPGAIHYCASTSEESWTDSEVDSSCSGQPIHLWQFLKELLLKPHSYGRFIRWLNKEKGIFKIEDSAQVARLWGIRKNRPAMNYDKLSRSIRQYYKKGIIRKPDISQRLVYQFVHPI
# Summary of the method: as §1
sequence,measurement,setting,value
GGTCAC,binding signal,ELK1,"1.02 fold enrichment (6-mer frequency, TF over GST control)"
same,binding signal,GABPA,"1.06 fold enrichment (6-mer frequency, TF over GST control)"
same,binding signal,ERG,"1.01 fold enrichment (6-mer frequency, TF over GST control)"
same,binding signal,EHF,"1.04 fold enrichment (6-mer frequency, TF over GST control)"
same,binding signal,SPIB,"1.02 fold enrichment (6-mer frequency, TF over GST control)"
same,binding signal,FEV,"1.04 fold enrichment (6-mer frequency, TF over GST control)"
same,binding signal,ETV5,"1 fold enrichment (6-mer frequency, TF over GST control)"
same,binding signal,ELF4,"1.03 fold enrichment (6-mer frequency, TF over GST control)"
same,binding signal,ELF3,"1.05 fold enrichment (6-mer frequency, TF over GST control)"
same,binding signal,ETV1,"1.02 fold enrichment (6-mer frequency, TF over GST control)"
same,binding signal,SPDEF,"1.05 fold enrichment (6-mer frequency, TF over GST control)"
